This is an account of results in PubChem BioAssay (EPA / NIEHS).

Several values for one entry are separate records, joined by “and”; a condition that tells them apart may be missing. Equal values may be shown once. Records with an inconclusive call do not appear. Some compounds were tested as several samples or in several runs, with calls that do not always agree. Activity calls are given as the source filed them. Rule for the calls, unless noted: active = hit-call score of the fitted dose curve at least 0.9, where 1 is the maximum; inactive = score below 0.9.

Test [1] in a line: CCTE_Shafer_MEA_acute_burst_duration_mean: CCTE's Neural Acute Assay for Mean Burst Duration, Shafer Lab (AID 2284014).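 Note: hits are decreases in mean burst duration relative to DMSO controls.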 Put shortly:
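Read-out is the per-well percent change in mean burst duration (first to last spike within a single-electrode burst) between 40-min recordings before and after compound. Cultures were primary rat cortical neurons on MEAs, dosed at 0.03-40 uM on DIV 13 or 15.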

Test [2] in a line: CCTE_Shafer_MEA_acute_per_burst_spike_number_mean: CCTE's Neural Acute Assay for Average Number of Spikes Per Burst, Shafer Lab (AID 2284015).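 Note: hits are decreases in mean spikes per burst versus baseline.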 In short, it runs like this:
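We recorded spontaneous network firing of rat cortical neurons for 40 min before and 40 min during exposure to compound at 0.03-40 uM, at 37 C. Spikes were detected adaptively at 8x rms noise, and the change in average spikes per burst was fitted against DMSO.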

Test [3] in a line: CCTE_Shafer_MEA_acute_interburst_interval_mean: CCTE's Neural Acute Assay for Mean Interburst Interval, Shafer Lab (AID 2284016).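 Note: percent change of mean interburst interval versus each well's own pre-dose baseline; curves fitted for decrease in interburst interval relative to DMSO.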 In short, it runs like this: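 MEA recording of spontaneous network bursting in primary rat cortical cultures; mean interburst interval was compared before and after a 40-min compound exposure (0.03-40 uM) and expressed as percent change, relative to DMSO.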

The nature of test [4]: CCTE_Shafer_MEA_acute_burst_percentage_mean: CCTE's Neural Acute Assay for Percentage of Spikes in a Burst, Shafer Lab (AID 2284017).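 For AC50: curve fitted for loss of signal so potency reflects decreased burst percentage.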 Put shortly:
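Compounds were tested at 0.03-40 uM on primary rat cortical neuron networks grown over microelectrodes, with at least three wells per compound. Spontaneous firing was recorded for 40 min before and 40 min after dosing, and the change in burst percentage was computed per well.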

The nature of test [5]: CCTE_Shafer_MEA_acute_burst_percentage_std: CCTE's Neural Acute Assay for Standard Deviation of Burst Percentage, Shafer Lab (AID 2284018).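 Note: fitted in the negative direction so actives lower burst percentage SD.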 In short, it runs like this:
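Value is percent change from baseline in the across-electrode SD of spikes-in-bursts percentage, wells with >/= 10 active electrodes. Acute 40-min exposure to 0.03-40 uM on DIV 13 or 15 rat cortical cultures, recorded at 37 C after 40-min baseline.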

A short description of test [6]: CCTE_Shafer_MEA_acute_per_network_burst_spike_number_mean: CCTE's Neural Acute Assay for Average Number of Spikes in a Network Burst, Shafer Lab (AID 2284019).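 For AC50: curve fitted for loss of signal so actives reduce spikes per network burst.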 Put shortly:
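Read-out is mean spike count per network burst, taken as percent change between a 40-min pre-exposure and a 40-min post-exposure recording per well. Rat primary cortical neurons on MEAs at 37 C, DIV 13 or 15; compounds at 0.03-40 uM.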

A short description of test [7]: CCTE_Shafer_MEA_acute_per_network_burst_spike_number_std: CCTE's Neural Acute Assay for Standard Deviation of Number of Spikes in a Network Burst, Shafer Lab (AID 2284020).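 Note: fitted for decrease in spike-number SD versus DMSO so actives lower it.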 Put shortly:
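Spontaneous network activity of primary rat cortical neurons is recorded extracellularly before and after a 40-min compound exposure (0.03-40 uM) at 37 C. The endpoint is the well's percent change in burst spike-number SD.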

Test [8] is described as follows: CCTE_Shafer_MEA_acute_per_network_burst_electrodes_number_mean: CCTE's Neural Acute Assay for Mean Number of Electrodes in a Network Burst, Shafer Lab (AID 2284021).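 Note: curves fitted for decreases only so hits reduce electrodes per burst.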 In short, it runs like this: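 Primary rat cortical networks, mwMEA, 37 C. 20 min stabilization, 40 min baseline, compound 0.03-40 uM, 40 min re-record. Wells need >=10 active electrodes; percent change per well, negative fitting direction.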

A short description of test [9]: CCTE_Shafer_MEA_acute_cross_correlation_area: CCTE's Neural Acute Assay for Area of Cross Correlation, Shafer Lab (AID 2284024).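 Note: rat primary cortical neuron networks on 48-well MEA at DIV 13 or 15 with 40 min exposure; area under pooled inter-electrode spike cross-correlation near zero lag as percent change from own baseline; curves fitted for loss of cross-correlation area so actives lower synchrony.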 Put shortly: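 Plates equilibrated 20 min at 37 C, then 40 min baseline was recorded, compound was added (0.03-40 uM), and a further 40 min was recorded. Wells needed ≥10 active electrodes (≥5 spikes/min) on exposure day.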
A short description of test [10]: CCTE_Shafer_MEA_acute_cross_correlation_HWHM: CCTE's Neural Acute Assay for Cross Correlation at Half Width at Half Maximum, Shafer Lab (AID 2284026).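 Note: percent change per well from pre-dose baseline in spike cross-correlogram half width; hits are a decrease in cross-correlogram half width relative to DMSO.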 In short, it runs like this:
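Rat cortical neuron cultures on microelectrode arrays were equilibrated 20 min at 37 C, recorded 40 min at baseline, then 40 min after compound addition (0.03-40 uM, ≥3 wells). Spikes were detected at 8x rms noise after 300-5000 Hz band-pass filtering.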

Test [11] can be described thus: CCTE_Shafer_MEA_acute_synchrony_index: CCTE's Neural Acute Assay for Synchrony, Shafer Lab (AID 2284027).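 Note: network synchrony index of spontaneous spiking in primary rat cortical neurons on MEAs; fitted for loss of signal so actives lower synchrony relative to DMSO.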 In short, it runs like this: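 Primary rat cortical neurons on 16-electrode MEA wells were recorded 40 min at baseline (DIV 13 or 15) and 40 min after compound (0.03-40 uM) at 37 C. Synchrony index (0-1) expressed as percent change from baseline, versus DMSO.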

Test [12] in a line: CCTE_Shafer_MEA_dev_firing_rate_mean: CCTE's Neural Network Formation Assay for Mean Firing Rate, Shafer Lab (AID 2284031).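 For AC50: curve fitted for loss of firing so AC50 reflects decreased mean firing rate.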 In short, it runs like this: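 Primary rat cortical neurons on 48-well, 16-electrode MEAs (PEI-coated, laminin at plating), exposed from day 0 with compound renewed at DIV 5 and 9. Spikes recorded DIV 5, 7, 9, 12; well-mean firing rate collapsed to trapezoidal AUC, loss-of-signal vs DMSO.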

Test [13] can be described thus: CCTE_Shafer_MEA_dev_per_burst_spike_percent: CCTE's Neural Network Formation Assay for Percent of Spikes in a Burst, Shafer Lab (AID 2284032).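 For AC50: fitted as a decrease in burst spike percentage below DMSO baseline.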 Put shortly: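 Rat primary cortical neurons on 16-electrode MEA wells, dosed from plating day 0 for 12 days with renewal on DIV 5 and 9; spikes-in-bursts percentage averaged over bursting electrodes, collapsed as AUC across days 5, 7, 9, 12; loss direction versus DMSO.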

For test [14], the target named is Estrogen receptor (Homo sapiens) (UniProt P03372). Nature of the test: CCTE_Deisenroth_AIME_384WELL_LUC_Active: CCTE's 384-well Estrogen Receptor Transactivation Assay with AIME metabolic competence (ERTA luciferase; metabolism positive), Deisenroth Lab (AID 2284030; active = hit-call score of the fitted dose curve at least 0.9, where 1 is the maximum). Put shortly:
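AIME metabolism-positive mode: chemicals 0.002 - 200 uM, 2 h with alginate-bound PB/BNF-induced rat S9 → medium to VM7Luc4E2 ERTA, 24 h → luciferase. Positive fit vs 17beta-estradiol; n=4 typical.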

For test [15] the target is unchanged. In words: CCTE_Deisenroth_AIME_384WELL_LUC_Inactive: CCTE's 384-well Estrogen Receptor Transactivation Assay without AIME metabolic competence (ERTA luciferase; metabolism negative), Deisenroth Lab (AID 2284038; active = hit-call score of the fitted dose curve at least 0.9, where 1 is the maximum;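 note: VM7Luc4E2 breast cells given medium preincubated 2 h with S9-free microspheres; hits raise estrogen receptor luciferase signal so potencies reflect agonists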). In short, it runs like this: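 Chemicals (10-point series, 0.002 - 200 uM) were incubated 2 hours with alginate-water microsphere lids lacking S9, then the conditioned medium was transferred to VM7Luc4E2 breast cells for 24 hour. Luciferase induction was read by bioluminescence, fitted upward relative to 17beta-estradiol.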

Test [16] in a line: CCTE_Deisenroth_AIME_384WELL_CTox_Active: Cytotoxicity Assessment (CTOX) in CCTE's 384-well Estrogen Receptor Transactivation Assay with AIME metabolic competence (metabolism positive), Deisenroth Lab (AID 2284037; active = hit-call score of the fitted dose curve at least 0.9, where 1 is the maximum;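 note: chemicals first conditioned 2 h by alginate-bound induced rat liver S9 before cells; activity means signal loss indicating cell death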). In short, it runs like this:
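Cytotoxicity in VM7Luc4E2 breast cells, 24 hour, measured as protease-substrate fluorescence loss, after 2-hour metabolic conditioning with induced rat hepatic S9 in alginate microspheres. Concentrations 0.002 - 200 uM, 10 points, bidirectional fitting.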

Chain of Estrogen receptor (Homo sapiens) (P03372 whole entry, looked up): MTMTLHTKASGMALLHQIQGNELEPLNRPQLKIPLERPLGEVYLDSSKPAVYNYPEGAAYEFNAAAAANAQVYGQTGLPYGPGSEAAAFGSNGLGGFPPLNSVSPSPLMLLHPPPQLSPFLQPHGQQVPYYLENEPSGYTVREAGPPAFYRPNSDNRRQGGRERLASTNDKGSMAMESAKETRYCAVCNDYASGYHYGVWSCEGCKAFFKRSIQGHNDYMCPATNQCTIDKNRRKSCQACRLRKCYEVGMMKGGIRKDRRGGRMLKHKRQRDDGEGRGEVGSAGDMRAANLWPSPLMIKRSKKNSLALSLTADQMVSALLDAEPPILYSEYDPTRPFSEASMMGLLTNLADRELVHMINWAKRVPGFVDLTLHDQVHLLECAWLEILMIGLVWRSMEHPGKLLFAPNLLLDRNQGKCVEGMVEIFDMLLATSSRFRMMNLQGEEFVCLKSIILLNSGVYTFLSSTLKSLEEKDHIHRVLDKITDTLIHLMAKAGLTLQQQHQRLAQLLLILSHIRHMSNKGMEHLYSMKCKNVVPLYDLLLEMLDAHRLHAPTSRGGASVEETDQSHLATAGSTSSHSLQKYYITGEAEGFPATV

`O=C(NC(=O)c1c(F)cccc1F)Nc1cc(Cl)c(OC(F)(F)C(F)F)c(Cl)c1`: the compound was classed as inactive in test [1], in test [2], in test [4], in test [5], in [6] and in test [7]. For the same compound, the result in test [8], in test [9], in test [10] and in [11] was inactive. The AC50 (as a rule, the concentration giving half of the maximal activity seen) in [3] is 20 µM (active).

`CC#Cc1cc(C)nc(Nc2ccccc2)n1`: the result in test [1] and in [9] was inactive. Further, the AC50 was 7.84 µM (active) in test [2]; 4.15 µM (active) in test [3]; 6.86 µM (active) in test [4]; 4.1 µM (active) in test [5]; 2.62 µM (active) in test [6]; 4.76 µM (active) in test [7]. For the same compound, the AC50 in test [8] was 2.57 µM (active); in test [10], 5.98 µM (active); in test [11] it was 6.46 µM (active).

In the case of `ClC(Cl)=C(c1ccc(Cl)cc1)c1ccc(Cl)cc1`, the outcome in test [1], in test [2], in test [3], in [5], in test [6] and in test [7] was inactive. The result in test [8], in test [9], in test [10] and in test [11] was inactive. Also, the results for the half-maximal activity concentration (AC50) in test [4], in [12] and in [13] were 33.2 µM (active), 4.06 µM (active) and 5.67 µM (active), respectively.

Consider `CC(C)C(=O)OCC(C)(C)C(OC(=O)C(C)C)C(C)C` (stereo not drawn), for which the compound was classed as inactive in [1], in test [2], in [3], in test [4], in [5] and in test [6]. For the same compound, the call in [7], in [8], in test [9], in test [10] and in [11] was inactive.

For the compound `CCC(C)(CC)c1cc(NC(=O)c2c(OC)cccc2OC)on1`, the compound was classed as inactive in test [1], in [2], in test [3], in [4], in [5] and in [6]. The compound was classed as inactive in test [7], in test [8], in test [9] and in test [11]. The AC50 in test [10] was 11.4 µM (active).

As to `O=C(O)C(F)(F)C(F)(F)C(F)(F)C(F)(F)C(F)(F)F`, the compound was called inactive in test [1], in test [2], in [3], in [4], in test [5] and in test [6]. The outcome in [7], in test [8], in [9], in [10], in test [11] and in test [12] was inactive. Also, the result in test [13] was inactive.

Take `Clc1ccc(C(c2ccccc2Cl)C(Cl)(Cl)Cl)cc1` (stereo not drawn): the AC50 is 2.03 µM (active) in [12] and 1.99 µM (active) in test [13].

On to `Cc1ccc(O)c(C)c1`, for which the compound was called inactive in test [14] and in [15].

As to `CCOP(=S)(OCC)SCSC(C)(C)C`, the concentration at half-maximal activity (AC50) in [12] was 23.4 µM (active); in [13] it was 23.1 µM (active) and 27.1 µM (active). In addition, in test [12], the call was inactive.

For `NS(=O)(=O)C(F)(F)C(F)(F)C(F)(F)C(F)(F)C(F)(F)C(F)(F)C(F)(F)C(F)(F)F`, the result in test [12] and in test [13] was inactive. For the same compound, in test [13], the concentration at half-maximal activity (AC50) was 15 µM (active).

For the compound `OCC(O)CO`, the concentration at half-maximal activity (AC50) in [14] was 0.0002 µM (active); in test [15], 0.000417 µM (active). Also, the result in test [14], in [16] and in test [15] was inactive.

As to `C=CC(=O)NCNC(=O)C=C`, the compound was classed as inactive in [14], in test [16] and in [15].

As for `O=C(O)C(F)(F)C(F)(F)C(F)(F)C(F)(F)C(F)(F)C(F)(F)C(F)(F)C(F)(F)F`, the outcome in test [14], in test [12], in [13] and in [15] was inactive. Besides, the half-maximal activity concentration (AC50) in test [16] is 146 µM (active).

As to `Cc1cc(-c2ccc(N)c(C)c2)ccc1N`, the AC50 in [14] is 11.9 µM (active); in [15] it was 15.2 µM (active). In addition, in [16], the compound was classed as inactive.

As for `CCCCCCOC(=O)c1ccccc1C(=O)OCCCCCC`, the compound was classed as inactive in test [14] and in test [15].
